Compound activity as filed in PubChem.
The list is not random: actives were taken first. Their share in the collection is about 9%.
ALDH1A1 inh: inhibitors of human aldehyde dehydrogenase 1A1 | P00352 | Purified ALDH1A1, NADH fluorescence, propionaldehyde substrate | Potency, µM (series often up to 75.3 µM), for inactives: at the top dose activity, negative = inhibition, most hits filed as inhibitors | 220,000 compounds, 7.3% hits | AID 1030; active = well fitted inhibition curve with a large enough effect, not every such curve was filed as active; inconclusive = small, poorly fitted or top-dose-only effect, or another doubt; inactive = no such curve, though single readings can be large or run the other way;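 also: plate controls were no enzyme wells and a reference inhibitor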
Target sequence (P00352 whole entry, looked up): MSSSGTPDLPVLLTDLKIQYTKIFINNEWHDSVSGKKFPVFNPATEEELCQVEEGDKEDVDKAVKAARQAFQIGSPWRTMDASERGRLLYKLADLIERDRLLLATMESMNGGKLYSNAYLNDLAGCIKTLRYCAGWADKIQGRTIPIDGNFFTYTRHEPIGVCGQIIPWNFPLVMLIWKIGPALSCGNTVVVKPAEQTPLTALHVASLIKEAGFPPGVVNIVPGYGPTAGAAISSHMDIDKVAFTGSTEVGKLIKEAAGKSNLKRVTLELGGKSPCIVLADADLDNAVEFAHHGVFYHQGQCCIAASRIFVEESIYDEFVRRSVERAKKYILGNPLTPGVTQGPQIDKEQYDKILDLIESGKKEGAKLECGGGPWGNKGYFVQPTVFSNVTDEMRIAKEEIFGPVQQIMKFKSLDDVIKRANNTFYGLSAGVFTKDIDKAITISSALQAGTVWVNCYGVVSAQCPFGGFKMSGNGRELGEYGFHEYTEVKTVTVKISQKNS
HPGD inh: blocks human HPGD enzyme activity. purified HPGD, NADH fluorescence kinetic, PGE2 substrate. P15428. 150,000 compounds, 4.3% hits. AID 894. Potency, µM, without a hit: at the top dose activity change, negative = inhibition, usual class: inhibitors; active = well fitted inhibition curve with a large enough effect, not every such curve was filed as active; inconclusive = small, poorly fitted or top-dose-only effect, or another doubt; inactive = no such curve, though single readings can be large or run the other way; also: % is scaled to controls: 0 for no effect and ±100 for the full control effect
Target sequence (P15428 whole entry, looked up): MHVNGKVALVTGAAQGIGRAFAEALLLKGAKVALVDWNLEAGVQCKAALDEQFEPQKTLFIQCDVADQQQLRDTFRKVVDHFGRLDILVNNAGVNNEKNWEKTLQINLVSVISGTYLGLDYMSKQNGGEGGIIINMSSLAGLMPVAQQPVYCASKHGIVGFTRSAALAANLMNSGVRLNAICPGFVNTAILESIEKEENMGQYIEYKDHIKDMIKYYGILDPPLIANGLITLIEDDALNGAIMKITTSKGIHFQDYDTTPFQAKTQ
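20 nM HPGD preincubated 15 min at room temperature with compound in 50 mM Tris-HCl pH 8, 0.01% Tween 20. Started with 1 mM NAD+ and 30 uM prostaglandin E2; NADH fluorescence (360/450 nm) read 5 times over 30-s intervals, last minus first.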
HTT aggregate: inhibitors of mutant huntingtin aggregate formation in PC12 cells; PC12 HttQ103-GFP aggregates, Acumen cytometry, 40 h; Potency, µM (top dose mostly 46.1 µM), without a hit: at the highest dose activity change, negative = inhibition, hits mostly inhibitors; 220,000 compounds, 1.1% hits; also: % is scaled to controls: 0 for no effect and ±100 for the full control effect; nearly all actives have a fitted effect of over 60% in size
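Aggregates are detected as GFP objects 1–25 µm with signal 6 STDEV over background in lysates of induced PC12 cells. These carry Huntingtin exon 1 with 103 glutamines fused to GFP under an ecdysone promoter; compounds titrated.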
HTT cytoprotect: cytoprotection in Huntington HTT-Q103 PC12 cell model; AID 1471; 230,000 compounds, 0.14% hits; PC12 HTT-Q103 induced, cytoprotection, ATP luminescence, 40 h; Potency, µM (titrated, usually from 56.4 µM), for the others: cytoprotection (ATP increase), usual class: activators; also: % of control where 0% means no effect; nearly all actives have a fitted effect of over 45% in size
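Rat PC12, Q103 Htt exon1-GFP fusion, ecdysone promoter; tebufenozide inducer 100 nM final; compound titration; qHTS, 1500 cells/well; ATPlite luminescent read.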
LMNA splice mod: changes lamin A minigene splicing in HeLa cells | HeLa LMNA splicing GFP/RFP minigene ratio, 48 h | Potency, µM (highest dose often 46.1 µM), inactives show at the top dose ratio change, negative = inhibition, most hits filed as inhibitors | 200,000 compounds, 0.01% hits | AID 1487; active = well fitted inhibition curve with a large enough effect in the signal ratio, with a control signal flat, not every such curve was filed as active; inconclusive = small, poorly fitted or top-dose-only effect, or effect the other way, or a change in a side signal; the % refers to the signal ratio; also: % is scaled to controls: 0 for no effect and ±100 for the full control effect
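Read-out is the ratio of GFP to DsRed2 object intensity, acquired by 488 nm laser-scanning cytometry on HeLa lamin A-EGFP minigene reporter cells. Compound incubation 48 hrs at 37 °C in Opti-MEM with 2% FBS; DMSO 0.5% final.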
Luc counter: blocks Kinase-Glo luciferase, a counter-screen artifact; Q27757; Kinase-Glo luciferase, ATP luminescence, 8 min; Potency, µM (series often up to 38.3 µM), for inactives: top-dose activity change, negative = inhibition, hits mostly inhibitors; 200,000 compounds, 0.28% hits; also: % is scaled to controls: 0 for no effect and ±100 for the full control effect; nearly all actives have a fitted effect of over 60% in size
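Light output from Kinase-Glo luciferase with luciferin and 10 uM ATP in 50 mM imidazole pH 7.2, KCl, MgCl2, Tween 20, BSA; compound pin-delivered, 8-min ambient incubation, then luminescence read.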
An asterisk follows results filed as active; u = inconclusive; x = no result shown; ! = repeats disagree; [ ] = dose if it differs, or a comment. Unless noted, calls follow the shape of the dose curve; as a rule, active = well fitted curve in the direction sought with a large enough effect; inconclusive = small, poorly fitted or top-dose-only effect, or another doubt; inactive = no such curve, though single readings can be large; an effect the other way counts as inactive or inconclusive. Potency is read from the fitted curve at half-maximal effect.

SMILES	ALDH1A1 inh	HPGD inh	HTT aggregate	HTT cytoprotect	LMNA splice mod	Luc counter
CCCCCCC(N)CC(=O)O (stereo not drawn)	5%	4%	-9%	-11%	3%	1%
COc1ccc(C(C)=O)cc1COC(=O)c1ccc2ccccc2n1	14µM*	x	13%	22%[10 µM]	16%[46 µM]	7%
NC(Cn1ccc(=O)[nH]c1=O)C(=O)O (stereo not drawn)	11%	-5%	x	x	-12%	-1%
CC(C)C(=O)Nc1ccc(N2CCN(C)CC2)c(F)c1	5%	x	2%[9.22 µM]	-26%[1.9 µM]	x	1%
COc1ccc(N2C(=O)CC(N3CC=C(c4ccccc4)CC3)C2=O)cc1 (stereo not drawn)	10µM*	u	-18%	-3%[10 µM]	-1%	2%
Cc1c(C=O)c2ccccc2n1Cc1ccc(F)cc1	1%	x	x	x	u	0%
COc1ccc(N2C(=O)NC(=O)/C(=C\c3ccccc3[N+](=O)[O-])C2=O)cc1	19µM*	x	-2%[9.22 µM]	-4%[10 µM]	14%[46 µM]	-1%
CCCCCc1nc2c(c(=O)c3ccccc3n2C)c(=O)n1C1CCCCCC1	3.5µM*	-1%	-26%	13%[10 µM]	-19%	-1%
COc1cc(/C=C2\C(=O)NC(=O)N(c3ccc(C)cc3)C2=O)cc(OC)c1O	u	x	4%	16%	x	x
COc1ccccc1C1=NCc2nnc(C)n2-c2ccc(Cl)cc21	13%	28µM*	12%	-7%[0.074 µM]	-11%	-2%
CNC1[C@@H](O)C(OC2C(N)C[C@H](N)[C@@H](O[C@@H]3OC(C(C)O)C(O)C(O)C3N)C2O)OC[C@]1(C)O (stereo partly drawn)	-3%	-7%	x	-7%	x	-3%
CCOC(=O)c1ccc(NC(c2ccc(N(C)C)cc2)P(=O)(OC(C)C)OC(C)C)cc1 (stereo not drawn)	u	x	-18%	-29%	-22%[46 µM]	-6%
CC(=O)OCC1=C(C(=O)O)N2C(=O)[C@@H](N)[C@@H]2SC1	-9%[20.9 µM]	-12%	28%[20.6 µM]	3%[40.3 µM]	-6%	5%[17.1 µM]
Cn1cccc1/C=C1/C(=O)NC(=O)N(Cc2ccccc2)C1=O	u	-21%	-12%	x	-11%	1%
CSc1ncc(/C=C2/C(=O)NC(=O)N(c3ccc(C)cc3)C2=O)cn1	u	x	18%	-18%	2%[46 µM]	-3%
CC1CCCN(C(=O)c2ccc(N3CC4CC(C3)c3cccc(=O)n3C4)c([N+](=O)[O-])c2)C1 (stereo not drawn)	7.9µM*	18µM*	-16%	7%[10 µM]	-15%	-2%
Oc1ccc(/C=N/NP(=S)(c2ccccc2)c2ccccc2)cc1	20µM*	32µM*	-18%	13%	-4%	-5%
COc1cc(/C=N/NP(=S)(c2ccccc2)c2ccccc2)ccc1O	u	-21%	12%[9.22 µM]	-16%	3%	1%
O=C1NC(=O)N(CCC2=CCCCC2)C(=O)/C1=C/c1ccc(O)cc1	0.79µM*	11µM*	3%	15%[10 µM]	-2%	0%
Cc1cc(C=C2C(=O)NC(=S)NC2=O)c(C)n1-c1ccc2c(c1)OCO2	2.8µM*	8.9µM*	-2%	16%[10 µM]	u	u
Oc1cccc[c]1[Hg][Cl]	x	x	8.9µM*	-99%	x	x
Cc1nnc2n1-c1ccc(Cl)cc1C(c1ccccc1)=NC2	7%	16µM*	-13%	u	u	3%[39.9 µM]
O=C(CCN1CC2CCC(CC2)C1)c1cccs1	0.071µM*	1%	x	10%[10 µM]	x	-1%[7.66 µM]
CC(CO)NC(=O)C1C=C2c3cccc4[nH]cc(c34)CC2N(C)C1 (stereo not drawn)	u	x	1%	-46%	u	x
CCCN(CC#CCOc1ccc(OC)cc1)CCC	20µM*	-10%	-11%	-15%	10%	-2%
SMILES	ALDH1A1 inh	HPGD inh	HTT aggregate	HTT cytoprotect	LMNA splice mod	Luc counter
O=[N+]([O-])c1ccccc1CNCCc1ccc(F)cc1	u	-3%	-7%	15%	-4%	-5%
C=CCc1cc(C=C2C(=O)NC(=O)NC2=O)cc(OC)c1OCc1ccc(C(=O)O)cc1	11µM*	x	-14%	-23%	x	-2%
C=CCn1c(O)c(C(C)=Nc2ccc3c(c2)CCC3)c(=O)[nH]c1=O	x	x	10%[9.22 µM]	-11%[10 µM]	x	x
COc1cc(OC)cc(C(=O)N2CCC(N3CCN(c4ccccc4)CC3)CC2)c1	u	-3%	11%	19%	2%	2%
C=CCc1cc(C=C2C(=O)N(C)C(=O)N(C)C2=O)cc(OCC)c1OCc1ccccc1	25µM*	14µM*	0%	x	0%	-6%
Cc1ccccc1CS(=O)(=O)Cc1ccc(C(=O)N2CCC3(CC2)OCCO3)o1	-2%	-3%	-2%	-4%	1%[0.0737 µM]	-3%
COc1ccc(CCNCc2ccncc2)cc1OC	13µM*	-8%	10%	3%	11%	-3%
CCOc1cc(C=C2C(=O)NC(=O)NC2=O)cc([N+](=O)[O-])c1O	28µM*	x	-3%[9.22 µM]	-3%[10 µM]	x	-7%
CN1CCN(c2ccc(C(N)=O)cc2[N+](=O)[O-])CC1	8%	0%	9%	-7%[10 µM]	-9%	-1%
CN[C@H]1C[C@H]2O[C@@](C)([C@H]1OC)n1c3ccccc3c3c4c(c5c6ccccc6n2c5c31)C(=O)NC4	-8%	u	3%	x	u	1%
CCc1cc2c(nc1CC)CCN(CC/C(C)=N/OC)C2	-2%[13.5 µM]	x	x	-1%[10 µM]	x	x
Cc1occc1C(=O)N1CCC2(CC1)OCCO2	u	-17%	-20%	1%[10 µM]	-1%	-2%
C=CCc1c(C)[nH]c(=S)c(C#N)c1C	4.5µM*	4µM*	15%	-19%	8%	5%
CCN1CCN(c2ccc(NC(C)=O)cc2Cl)CC1	-1%	x	-2%[9.22 µM]	-3%[10 µM]	23%[46 µM]	-1%
Cc1cccc(N2C(=O)/C(=C/c3ccc(N4CCN(C)CC4)o3)C(=O)NC2=S)c1C	14µM*	-37%	7%	x	8%	-13%
O=c1c2ccccc2nc(/C=C/c2ccc(O)cc2)n1-c1ccccc1O	-12%	x	0%[9.22 µM]	-3%[10 µM]	x	x
O=C(CN1CC=C(c2ccccc2)CC1)NC(=O)NC1CCCCC1	u	x	11%	-32%	x	x
NC(=O)CSc1nnc([C@@H](N)Cc2c[nH]c3ccccc23)o1	u	2%	-13%	3%	6%	2%
O=C1C2CC=CCC2C(=O)N1SC(Cl)(Cl)Cl (stereo not drawn)	0.4µM*	7.1µM*	14µM*	-99%	u	x
CN(C)C(=O)Oc1ccc(OCc2nc3ccccc3[nH]2)cc1	6%	0%	u	x	u	11µM*
CC1C(=O)OC2C1CC[C@@]1(C)C=CC(=O)[C@@]3(C)O[C@@]213 (stereo partly drawn)	4%	3%	x	35µM*	x	0%
Cc1cc([N+](=O)[O-])ccc1N	u	-9%	x	-4%	x	x
